Source: PMC5540273 (PLoS ONE, 2017)

Tests used:
Details in all cases: concentration: 1 μM, replicates: in singlicate; n = 1
[1] = tested on: PAK3
[2] = tested on: PAK4
[3] = tested on: PAK6
[4] = tested on: PAK7
[5] = tested on: T1, PCTK1
T1 construct: gene CDK16

[6] = tested on: T2, PCTK2
T2 construct: gene CDK17

[7] = tested on: T3, PCTK3
T3 construct: gene CDK18

[8] = tested on: PDGFRA
[9] = tested on: PDGFRB
[10] = tested on: PDPK1
[11] = tested on: PFTAIRE2
[12] = tested on: T4, PFTK1
T4 construct: gene CDK14

[13] = tested on: PHKG1
[14] = tested on: PHKG2
[15] = tested on: PIK3C2B
[16] = tested on: PIK3C2G
[17] = tested on: PIK3CA
[18] = tested on: PIK3CB
[19] = tested on: PIK3CD
[20] = tested on: PIK3CG
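Also: KINOMEscan kinase panel screen.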

Structure (SMILES)	%Inh [1] [%]	%Inh [2] [%]	%Inh [3] [%]	%Inh [4] [%]	%Inh [5] [%]	%Inh [6] [%]	%Inh [7] [%]	%Inh [8] [%]	%Inh [9] [%]	%Inh [10] [%]	%Inh [11] [%]	%Inh [12] [%]	%Inh [13] [%]	%Inh [14] [%]	%Inh [15] [%]	%Inh [16] [%]	%Inh [17] [%]	%Inh [18] [%]	%Inh [19] [%]	%Inh [20] [%]
COc1ccc(CSc2nnc(-c3ccc4nccn4c3)o2)cc1C(F)(F)F	0	16	35	22	13	8	3	28	0	0	0	4	0	0	21	12	15	11	29	32
COc1cc2ncnc(Nc3cccc(Br)c3)c2cc1OC.Cl [GI230329]	0	0	0	12	0	0	2	0	16	11	14	16	15	0	8	0	0	2	0	0
CCCCc1nn2ncccc2c1-c1ccnc(NC2CC2)n1 [GW684374]	0	0	0	0	7	0	15	0	68	0	13	18	0	0	0	0	0	0	0	0
Nc1cccc(-c2ccc3c(N)n[nH]c3c2)n1 [GSK2192730]	0	0	8	7	4	20	3	2	18	0	20	0	0	6	5	0	18	0	0	15
Cc1ccc(NC(=O)Nc2ccccc2F)cc1-c1ccc(C(=O)Nc2ccncc2)cc1 [GSK1398477]	27	0	5	11	4	12	46	50	100	19	28	25	23	4	0	0	0	0	0	0
Fc1ccc(-c2nn3cccc(F)c3c2-c2ccncc2)cc1 [GW475620]	20	0	0	0	6	0	0	0	3	0	0	20	0	0	0	15	0	0	25	0
Cc1ccc(-c2nc(Nc3ccncc3)c3ccccc3n2)s1 [GSK189015]	6	4	8	0	7	0	30	0	22	26	22	28	9	0	0	0	0	0	0	0
COc1nccc(-c2c(-c3ccc(F)cc3)ncn2CCCN2CCOCC2)n1 [SB-282852]	0	0	9	7	6	0	0	17	0	0	0	0	13	0	8	8	0	0	0	37
CNC(=O)c1ccc(C)c(-n2c(C)cc(OCc3ccc(F)cc3F)c(Br)c2=O)c1	0	0	0	0	0	0	0	0	0	0	0	8	5	0	0	0	0	0	0	0
COc1ccc(CSc2nnc(-c3ccc4ncsc4c3)o2)cc1C(F)(F)F	9	0	9	1	0	0	0	0	0	10	0	0	0	15	0	0	0	12	0	5
Cn1cncc1C(=O)NC1CCN(c2ccnc(Nc3ccc(F)cc3)n2)C1 (stereo not shown) [GSK1379717]	0	0	0	0	4	0	16	2	14	0	10	11	0	6	5	0	0	0	0	0
CS(=O)(=O)Cc1ccc(Nc2nccc(-c3c(-c4cccc(NC(=O)C5CCCCC5)c4)nn4ncccc34)n2)cc1 [GSK350559]	0	13	19	2	20	0	12	53	93.9	1	0	18	4	9	0	27	12	4	0	4
CNc1nc(-c2ccc3c(N)n[nH]c3c2)cc(N2C[C@@H](C(=O)Nc3ccccc3)CC[C@H]2C)n1 [GSK2298859]	0	0	2	20	2	0	9	0	10	83	3	17	0	15	0	0	0	0	0	0
COC(=O)C(Cc1ccccc1)NC(=O)NC1CCN(c2ccnc(Nc3ccc(F)cc3)n2)C1 (stereo not shown) [GSK1379714]	16	0	0	7	5	9	0	7	23	4	14	0	2	0	0	73	0	0	27	1
O=C(Nc1n[nH]c2nc(-c3cccs3)c(Br)cc12)C1CCCC1 [SB-743341]	0	0	9	0	46	54	56	32	74	0	9	20	2	12	0	5	5	61	0	0
CC[C@@H]1CO[C@H](C(=O)Nc2ccccc2)CN1c1cc(-c2ccc3c(N)n[nH]c3c2)nc(NC)n1 [GSK2376236]	0	0	3	7	3	11	0	0	20	94.6	23	28	0	11	0	0	0	0	0	6
Cc1cnc(N)c(/C=C/c2cncc(C(=O)NCCc3ccc(Cl)cc3Cl)c2)c1.Cl [GSK190937]	0	0	0	7	1	0	0	96.4	98.8	0	0	9	0	19	0	2	0	1	0	4
COc1ccc(Nc2nccc(N3CCC(NC(=O)c4cc5ccccc5s4)C3)n2)cc1 (stereo not shown) [GSK1379738]	0	0	2	0	15	0	0	0	26	0	16	4	0	0	0	0	0	0	0	0
O=C1NC(=O)C(c2ccc(Cl)cc2)=C1Nc1ccc(O)cc1 [SB-340867]	0	0	0	0	0	4	0	0	0	17	13	0	0	0	0	0	0	0	0	17
Cn1cncc1-c1cc2c(Nc3ccc(OCc4ccccc4)cc3)ncnc2cn1 [GW281179]	0	0	0	0	11	0	21	0	16	0	9	20	4	0	24	0	0	0	0	0
Cc1c(Cn2c(C)c(C)n3c(=O)cc(N4CCOCC4)nc23)cccc1C(F)(F)F [GSK2328680]	0	19	0	0	0	0	31	0	16	0	8	10	0	0	4	0	20	99.1	80	4

Structure (SMILES)	%Inh [1] [%]	%Inh [2] [%]	%Inh [3] [%]	%Inh [4] [%]	%Inh [5] [%]	%Inh [6] [%]	%Inh [7] [%]	%Inh [8] [%]	%Inh [9] [%]	%Inh [10] [%]	%Inh [11] [%]	%Inh [12] [%]	%Inh [13] [%]	%Inh [14] [%]	%Inh [15] [%]	%Inh [16] [%]	%Inh [17] [%]	%Inh [18] [%]	%Inh [19] [%]	%Inh [20] [%]
Fc1ccc(-c2nc[nH]c2-c2ccncc2)cc1 [SB-217360]	0	13	2	0	0	0	0	0	0	0	12	0	0	3	0	0	12	0	0	0
NS(=O)(=O)c1cccc(N/C=C2\C(=O)Nc3ccc(S(=O)(=O)Cc4c(Cl)cccc4Cl)cc32)c1 [GSK398099]	0	0	5	4	6	0	21	0	20	0	26	5	0	0	4	0	16	0	0	41
Cc1nccc(-c2c(-c3ccc(F)cc3)ncn2CCCN2CCOCC2)n1.Cl [SB-282975]	0	0	0	0	1	3	10	0	0	29	24	2	33	89	0	22	0	20	49	0
COc1ccc2cc(-c3nc(-c4ccccc4C(C)C)[nH]c3-c3ccncc3)ccc2c1 [SB-660566]	30	0	0	0	51	0	2	0	7	0	12	17	0	0	0	0	0	0	0	0
CC(=O)c1cccc(NC(=O)NC2CCN(c3ccnc(Nc4ccc(F)cc4)n3)C2)c1 (stereo not shown) [GSK1379710]	0	0	0	20	8	19	24	10	43	0	26	14	0	1	0	0	0	0	24	7
COc1ccc(Nc2nccc(N3CCC(NC(=O)C(C)c4ccc(Cl)cc4)CC3)n2)cc1 (stereo not shown) [GSK1379812]	47	2	0	22	100	0	15	0	27	7	8	5	0	16	15	0	21	22	0	12
Cc1c(Cn2c3ccccc3n3c(=O)cc(N4CCOCC4)nc23)cccc1C(F)(F)F [GSK2306394]	23	0	0	0	0	0	5	11	25	0	14	21	12	18	9	3	1	98.4	52	0
COc1ccc(Nc2nccc(N3CCC(NC(=O)C(C)c4ccc(Cl)cc4)C3)n2)cc1 (stereo not shown) [GSK1379735]	71	0	0	6	0	10	9	0	34	4	0	28	4	0	0	0	0	0	0	0
O=C(Nc1n[nH]c2nc(-c3ccco3)c(Br)cc12)C1CCN(Cc2ccccc2)C1.O=C(O)[C@H](O)[C@@H](O)C(=O)O (stereo not shown) [SB-742034]	12	0	0	8	86	83	76	7	30	18	0	27	3	4	16	13	0	2	0	4
Cc1ccccc1-c1cc(-c2c[nH]nc2-c2ccccn2)ccn1 [GW680061]	0	0	0	0	2	7	20	0	41	0	0	0	0	0	0	0	0	0	4	0
CNc1nc(-c2ccc3c(N)n[nH]c3c2)cc(N2C[C@@H](C(=O)NC3CCCCC3)OC[C@H]2C)n1 [GSK2375584]	0	0	0	24	0	10	21	0	35	79	13	25	3	13	0	0	4	34	0	9
O=C1NC(=O)C(c2ccc(Cl)cc2)=C1Nc1cccc(Cl)c1 [SB-317651]	14	18	0	0	0	15	12	9	0	0	0	1	0	0	13	0	9	96.7	0	38
COC(=O)c1cccc(NC(=O)NC2CCN(c3ccnc(Nc4ccc(OC)cc4)n3)C2)c1 (stereo not shown) [GSK1379746]	0	0	0	0	0	0	0	0	35	0	10	27	19	0	20	0	0	0	30	0
Cc1ccc(NC(=O)c2ccc(Cl)cc2)cc1-c1ccc(C(=O)Nc2ccncc2)cc1 [GSK1398467]	19	0	0	65	0	0	0	66	100	0	0	0	0	16	0	0	0	0	0	0
CS(=O)(=O)CCNCc1nc(-c2ccc3ncnc(Nc4ccc(OCc5ccccc5)c(Cl)c4)c3c2)cs1.Cl [GW582764]	24	0	0	0	6	0	17	0	8	0	7	3	0	0	0	0	0	0	0	0
CC(=O)c1c(C)c2cnc(Nc3ccn(C)n3)nc2n(C2CCCC2)c1=O	0	0	0	0	0	0	100	0	0	0	0	0	0	2	0	0	0	0	18	61
Nc1ncnc2occ(-c3ccc4c(c3)CCN4C(=O)Cc3cc(F)ccc3F)c12 [GSK2645446]	0	0	0	12	2	0	2	0	50	0	12	10	0	0	14	0	0	0	0	5
Cc1ccc(NC(=O)Nc2ccc(Cl)c(C(F)(F)F)c2)cc1-c1ccc(C(=O)Nc2ccncc2)cc1 [GSK1398470]	22	0	0	2	0	6	14	19	97.5	26	21	0	23	4	0	2	9	0	0	10
COC(=O)C(NC(=O)NC1CCN(c2ccnc(Nc3ccc(F)cc3)n2)C1)c1ccccc1 (stereo not shown) [GSK1379712]	0	0	0	2	0	14	24	14	38	0	14	17	0	0	14	0	1	5	23	9
FC(F)(F)c1ccccc1-c1cc(-c2c[nH]nc2-c2ccccn2)ccn1 [GW679396]	8	0	3	0	0	10	7	0	19	18	10	14	3	4	0	0	0	18	0	3
